Measured values from the supplement of paper PMC11732987, “Enantioselective OTUD7B fragment discovery through chemoproteomics screening and high-throughput optimisation” (Communications Chemistry, 2025).

Key:
Experiment in all cases: log2 ratio of Biotin-Ahx-Ub-VS probe labelling (fragment/DMSO); higher = less target engagement (more negative = stronger competition), active = hit call of the paper (q ≤ 0.05, log2 ratio ≤ -1)
Conditions in all cases: compound concentration: 200 uM; treatment time: 3 h
USP19 = molecular target: T1, USP19 (UniProt O94966)
T1 sequence (whole entry): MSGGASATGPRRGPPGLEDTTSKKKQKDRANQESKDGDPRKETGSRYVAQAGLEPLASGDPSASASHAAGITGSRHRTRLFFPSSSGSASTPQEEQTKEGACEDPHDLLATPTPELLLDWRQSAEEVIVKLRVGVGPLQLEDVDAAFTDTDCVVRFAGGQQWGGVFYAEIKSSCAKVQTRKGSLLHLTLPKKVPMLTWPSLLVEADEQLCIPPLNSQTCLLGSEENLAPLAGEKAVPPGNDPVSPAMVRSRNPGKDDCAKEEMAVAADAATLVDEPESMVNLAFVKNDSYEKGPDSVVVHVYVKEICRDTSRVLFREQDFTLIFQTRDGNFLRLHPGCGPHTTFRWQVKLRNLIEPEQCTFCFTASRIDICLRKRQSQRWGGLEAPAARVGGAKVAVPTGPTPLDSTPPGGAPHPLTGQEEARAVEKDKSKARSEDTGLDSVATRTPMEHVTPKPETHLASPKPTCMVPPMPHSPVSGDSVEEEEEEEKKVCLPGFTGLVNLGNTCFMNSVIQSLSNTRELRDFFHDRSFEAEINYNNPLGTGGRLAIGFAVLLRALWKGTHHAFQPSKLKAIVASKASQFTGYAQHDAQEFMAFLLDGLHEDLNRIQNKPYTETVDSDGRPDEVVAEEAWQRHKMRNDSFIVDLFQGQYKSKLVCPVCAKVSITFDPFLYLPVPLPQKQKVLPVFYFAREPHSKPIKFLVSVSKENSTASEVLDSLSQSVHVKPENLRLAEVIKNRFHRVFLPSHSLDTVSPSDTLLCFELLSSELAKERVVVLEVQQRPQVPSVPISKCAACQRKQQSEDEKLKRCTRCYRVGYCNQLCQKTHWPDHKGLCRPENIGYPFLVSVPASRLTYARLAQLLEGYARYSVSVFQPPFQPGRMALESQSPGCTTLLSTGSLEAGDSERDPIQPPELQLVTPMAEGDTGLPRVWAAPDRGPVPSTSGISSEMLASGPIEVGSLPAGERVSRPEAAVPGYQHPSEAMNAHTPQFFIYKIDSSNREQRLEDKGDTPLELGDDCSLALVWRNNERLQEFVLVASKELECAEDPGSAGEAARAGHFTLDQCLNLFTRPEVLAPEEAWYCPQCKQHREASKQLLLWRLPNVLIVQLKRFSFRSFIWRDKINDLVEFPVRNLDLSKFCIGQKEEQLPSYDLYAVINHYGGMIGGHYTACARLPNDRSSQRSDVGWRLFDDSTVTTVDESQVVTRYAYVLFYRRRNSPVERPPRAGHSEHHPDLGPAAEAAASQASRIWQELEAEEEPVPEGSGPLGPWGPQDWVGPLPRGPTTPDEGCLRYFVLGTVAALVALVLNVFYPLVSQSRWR
Summary of the method: (§1)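 The table lists average log2 ratios of fragment over vehicle, from an unpaired t-test on global-median-normalised Spectronaut label-free quantities. Proteins with ≥2 unique peptides were used. Samples were HEK293T lysate (495 µg) treated in triplicate with fragment at 200 µM or vehicle for 3 h, then with Biotin-Ahx-Ub-VS (0.5 µM final) for 1 h, with labelled DUBs NeutrAvidin-enriched and run by diaPASEF LC-MS/MS.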

USP24 = USP24 (UniProt Q9UPU5)
Summary of the method: as §1

USP25 = molecular target: T2, USP25 (UniProt Q9UHP3)
T2 sequence (whole entry): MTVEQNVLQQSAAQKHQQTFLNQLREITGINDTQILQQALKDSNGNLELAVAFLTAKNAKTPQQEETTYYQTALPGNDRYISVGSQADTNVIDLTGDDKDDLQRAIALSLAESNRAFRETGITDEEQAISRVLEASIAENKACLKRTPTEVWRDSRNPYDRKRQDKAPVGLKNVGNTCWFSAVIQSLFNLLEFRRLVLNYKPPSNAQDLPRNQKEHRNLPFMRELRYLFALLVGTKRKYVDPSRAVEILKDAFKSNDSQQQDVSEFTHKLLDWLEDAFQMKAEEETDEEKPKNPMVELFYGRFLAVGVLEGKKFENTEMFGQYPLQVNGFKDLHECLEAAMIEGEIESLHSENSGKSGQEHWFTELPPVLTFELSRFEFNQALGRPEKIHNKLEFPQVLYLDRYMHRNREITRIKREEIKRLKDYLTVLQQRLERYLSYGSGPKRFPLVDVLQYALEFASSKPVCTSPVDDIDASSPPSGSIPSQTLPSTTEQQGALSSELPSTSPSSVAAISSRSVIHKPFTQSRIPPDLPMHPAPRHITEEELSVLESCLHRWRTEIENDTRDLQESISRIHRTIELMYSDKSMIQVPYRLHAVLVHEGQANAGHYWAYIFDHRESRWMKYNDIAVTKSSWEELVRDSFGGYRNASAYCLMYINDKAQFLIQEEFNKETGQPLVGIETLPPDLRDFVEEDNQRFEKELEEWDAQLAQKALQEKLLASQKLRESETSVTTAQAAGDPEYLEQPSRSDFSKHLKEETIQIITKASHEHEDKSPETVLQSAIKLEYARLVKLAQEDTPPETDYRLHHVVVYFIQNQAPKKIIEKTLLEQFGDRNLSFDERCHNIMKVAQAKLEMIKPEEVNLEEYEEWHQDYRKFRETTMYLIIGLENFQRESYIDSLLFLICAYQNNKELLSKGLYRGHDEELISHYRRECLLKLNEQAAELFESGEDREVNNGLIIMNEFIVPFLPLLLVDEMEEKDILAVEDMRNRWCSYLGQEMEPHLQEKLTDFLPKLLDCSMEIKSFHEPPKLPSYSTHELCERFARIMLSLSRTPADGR
Summary of the method: as §1

USP28 = molecular target: T3, USP28 (UniProt Q96RU2)
T3 sequence (whole entry): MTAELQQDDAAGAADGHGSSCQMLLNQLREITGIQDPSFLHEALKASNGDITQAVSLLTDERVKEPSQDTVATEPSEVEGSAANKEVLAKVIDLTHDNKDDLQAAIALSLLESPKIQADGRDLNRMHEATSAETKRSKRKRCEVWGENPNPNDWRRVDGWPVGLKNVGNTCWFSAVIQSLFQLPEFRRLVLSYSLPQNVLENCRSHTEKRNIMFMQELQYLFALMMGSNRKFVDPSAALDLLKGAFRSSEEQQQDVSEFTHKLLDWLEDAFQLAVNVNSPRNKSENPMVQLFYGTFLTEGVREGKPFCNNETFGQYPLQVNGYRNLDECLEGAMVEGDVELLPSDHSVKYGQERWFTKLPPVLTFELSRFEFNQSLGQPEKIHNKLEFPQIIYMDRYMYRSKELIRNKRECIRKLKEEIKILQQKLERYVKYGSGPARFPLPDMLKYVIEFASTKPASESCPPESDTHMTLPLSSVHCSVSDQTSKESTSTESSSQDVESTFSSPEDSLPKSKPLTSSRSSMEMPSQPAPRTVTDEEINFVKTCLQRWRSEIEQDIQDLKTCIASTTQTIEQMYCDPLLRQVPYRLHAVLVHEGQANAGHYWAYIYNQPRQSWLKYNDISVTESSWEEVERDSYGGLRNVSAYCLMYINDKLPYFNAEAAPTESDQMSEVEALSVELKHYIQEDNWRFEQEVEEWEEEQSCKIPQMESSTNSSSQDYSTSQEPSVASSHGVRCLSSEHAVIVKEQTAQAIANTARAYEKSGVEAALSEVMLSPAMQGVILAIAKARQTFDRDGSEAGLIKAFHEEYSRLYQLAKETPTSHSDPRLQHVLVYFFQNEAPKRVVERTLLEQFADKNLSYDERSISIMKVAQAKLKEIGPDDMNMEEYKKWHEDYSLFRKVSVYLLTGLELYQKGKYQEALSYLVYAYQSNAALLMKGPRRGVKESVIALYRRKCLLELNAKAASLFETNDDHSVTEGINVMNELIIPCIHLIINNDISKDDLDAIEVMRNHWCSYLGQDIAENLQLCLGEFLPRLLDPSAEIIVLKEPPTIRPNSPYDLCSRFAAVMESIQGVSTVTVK
Summary of the method: as §1

Measured: log2 ratio of Biotin-Ahx-Ub-VS probe labelling

USP24, sequence (Q9UPU5 whole entry): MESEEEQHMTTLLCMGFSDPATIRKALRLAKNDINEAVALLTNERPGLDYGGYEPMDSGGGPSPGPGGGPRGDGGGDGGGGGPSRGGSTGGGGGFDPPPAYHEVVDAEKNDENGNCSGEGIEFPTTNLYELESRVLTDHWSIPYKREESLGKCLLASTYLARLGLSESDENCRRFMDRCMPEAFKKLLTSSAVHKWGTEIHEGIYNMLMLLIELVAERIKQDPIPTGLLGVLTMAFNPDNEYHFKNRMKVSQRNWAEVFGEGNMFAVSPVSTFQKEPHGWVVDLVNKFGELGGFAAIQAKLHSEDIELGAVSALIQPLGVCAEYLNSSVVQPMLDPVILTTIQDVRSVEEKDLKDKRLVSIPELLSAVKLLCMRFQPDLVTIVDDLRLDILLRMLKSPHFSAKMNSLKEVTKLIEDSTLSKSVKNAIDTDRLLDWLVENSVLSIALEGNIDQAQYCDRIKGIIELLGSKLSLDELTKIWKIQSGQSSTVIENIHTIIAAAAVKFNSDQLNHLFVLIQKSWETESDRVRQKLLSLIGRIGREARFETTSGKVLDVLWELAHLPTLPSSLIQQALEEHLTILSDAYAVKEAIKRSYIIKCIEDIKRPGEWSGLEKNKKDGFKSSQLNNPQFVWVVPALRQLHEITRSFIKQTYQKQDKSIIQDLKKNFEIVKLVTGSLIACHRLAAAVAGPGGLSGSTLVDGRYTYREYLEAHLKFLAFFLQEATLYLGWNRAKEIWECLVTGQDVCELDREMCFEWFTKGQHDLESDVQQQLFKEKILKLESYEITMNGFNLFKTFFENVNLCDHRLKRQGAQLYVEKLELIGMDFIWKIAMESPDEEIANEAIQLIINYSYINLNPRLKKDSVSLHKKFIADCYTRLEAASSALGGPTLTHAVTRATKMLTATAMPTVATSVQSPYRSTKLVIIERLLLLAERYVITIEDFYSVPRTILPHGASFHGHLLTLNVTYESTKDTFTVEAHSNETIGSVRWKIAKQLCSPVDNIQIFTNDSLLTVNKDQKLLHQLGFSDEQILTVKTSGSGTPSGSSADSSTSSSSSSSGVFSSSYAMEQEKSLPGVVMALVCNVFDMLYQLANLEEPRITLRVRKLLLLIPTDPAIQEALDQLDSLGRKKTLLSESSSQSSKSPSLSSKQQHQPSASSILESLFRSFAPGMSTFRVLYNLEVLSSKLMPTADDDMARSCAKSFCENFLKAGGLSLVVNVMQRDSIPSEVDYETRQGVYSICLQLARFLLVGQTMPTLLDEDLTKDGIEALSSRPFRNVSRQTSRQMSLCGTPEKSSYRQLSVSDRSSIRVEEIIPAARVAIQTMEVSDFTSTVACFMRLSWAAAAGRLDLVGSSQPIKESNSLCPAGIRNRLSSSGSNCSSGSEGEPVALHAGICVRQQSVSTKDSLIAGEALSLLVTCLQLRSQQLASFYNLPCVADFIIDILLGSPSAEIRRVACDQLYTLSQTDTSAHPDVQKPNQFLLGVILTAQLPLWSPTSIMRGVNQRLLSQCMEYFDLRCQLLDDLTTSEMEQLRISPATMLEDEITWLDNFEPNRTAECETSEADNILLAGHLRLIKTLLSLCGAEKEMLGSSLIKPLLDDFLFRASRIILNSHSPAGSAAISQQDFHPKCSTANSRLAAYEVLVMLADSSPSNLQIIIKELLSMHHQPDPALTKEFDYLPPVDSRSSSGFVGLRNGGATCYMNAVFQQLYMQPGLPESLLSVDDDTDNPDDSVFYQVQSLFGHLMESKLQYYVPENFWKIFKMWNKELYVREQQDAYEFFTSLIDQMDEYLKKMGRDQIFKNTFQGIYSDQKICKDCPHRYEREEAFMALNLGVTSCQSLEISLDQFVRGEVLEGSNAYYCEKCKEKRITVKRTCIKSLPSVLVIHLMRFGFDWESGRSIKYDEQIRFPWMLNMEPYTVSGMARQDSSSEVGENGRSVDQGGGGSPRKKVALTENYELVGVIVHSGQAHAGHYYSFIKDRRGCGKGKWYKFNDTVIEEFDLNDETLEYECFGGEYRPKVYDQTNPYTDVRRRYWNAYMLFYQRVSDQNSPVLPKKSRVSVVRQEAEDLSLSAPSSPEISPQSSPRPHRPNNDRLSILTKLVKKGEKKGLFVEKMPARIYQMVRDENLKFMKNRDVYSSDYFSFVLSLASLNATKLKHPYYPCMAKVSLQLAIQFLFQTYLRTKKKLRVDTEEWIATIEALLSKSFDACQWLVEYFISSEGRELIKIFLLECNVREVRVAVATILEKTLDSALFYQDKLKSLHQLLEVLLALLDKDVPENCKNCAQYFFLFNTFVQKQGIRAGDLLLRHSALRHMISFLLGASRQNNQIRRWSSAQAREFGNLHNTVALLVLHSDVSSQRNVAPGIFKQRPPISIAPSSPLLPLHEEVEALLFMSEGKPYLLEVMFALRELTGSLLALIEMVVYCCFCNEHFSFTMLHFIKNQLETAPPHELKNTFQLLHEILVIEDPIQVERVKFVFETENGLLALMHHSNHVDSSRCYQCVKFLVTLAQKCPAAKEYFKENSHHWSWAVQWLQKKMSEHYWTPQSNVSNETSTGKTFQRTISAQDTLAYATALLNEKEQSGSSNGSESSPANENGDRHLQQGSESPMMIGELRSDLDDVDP

O=C(CCl)N1CCOC2(CCC2)C1
inactive: USP19 0.0251 | USP24 -0.0132 | USP25 -0.216 | USP28 -0.0963
